Assay outcomes as filed in PubChem BioAssay.
The list is not random: actives were taken first. Their share in the collection is about 2.7%.
Peg3 prom inh = reduces Peg3 promoter-driven luciferase expression in HeLa | inhibition, % at 20 µM | 1.7% of 360,000 active | HeLa PEG-Prom luciferase reporter, luminescence, overnight | AID 588405;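 active = inhibition of at least 50% at 20 µM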
CF NFkB inh = blocks PAF-induced NF-kB reporter in cystic fibrosis cells; KKLEB NF-kB-GFP reporter, GFP fluorescence overnight; inhibition, % at 5 µM; 0.86% of 360,000 active;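 active = at least 50% inhibition at 5 µM, scaled per plate between neutral and stimulator controls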;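 also: PAF is a Pseudomonas aeruginosa culture filtrate used as stimulus; plate controls were PAF-stimulated DMSO wells for no effect and unstimulated DMSO wells for full effect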
KKLEB cytotox = CF airway cell cytotoxicity counter-screen; KKLEB CF airway cells viability, ATPlite luminescence, overnight; stronger effect = lower value; cells stimulated with P. aeruginosa culture filtrate; activity change (cytotoxicity), % at 5 µM; 0.36% of 360,000 active; AID 602141;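 active = corrected activity change at or below -50% at 5 µM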
MITF TRPM1 inh = inhibitors of MITF-driven TRPM1 promoter in melanoma cells; SK-MEL-5 TRPM1 promoter luciferase, 24 h; inhibition, % at 12.5 µM; 0.83% of 330,000 active; AID 488899;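 active = mean inhibition across replicates of 60% or more, whatever share of single replicates reaches that level; inconclusive = some that reach 60%, reason not given; inactive = mean inhibition across replicates below 60%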
HIF-2a block = HIF-2a inhibition. 786-0 RCC cells HIF-2a reporter, luciferase luminescence, overnight. inhibition, % at 18.8 µM. AID 624352. 0.72% of 360,000 active;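 active = inhibition of the luminescence signal of 40% or more relative to plate controls, in a single-dose primary screen at 18.75 µM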
Shn3 3UTR inh = inhibitors of Schnurri-3 3'UTR reporter in osteoblasts | Clone20 osteoblast Shn3 3'UTR firefly luciferase, 24 h | inhibition, % at 12.5 µM | 0.52% of 360,000 active | AID 588674;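 active = mean inhibition of at least 75% with every replicate also reaching 75%; inconclusive = mean inhibition at least 75% but some replicate below; inactive = mean inhibition below 75%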;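 also: 0% = median of neutral control wells and 100% = pilot-screen positive control compound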
Active calls of the source: *; u = inconclusive; x = no result shown.

SMILES	Peg3 prom inh	CF NFkB inh	KKLEB cytotox	MITF TRPM1 inh	HIF-2a block	Shn3 3UTR inh
C=CCNc1nnc(SC2CC(=O)N(c3ccc(OCCC)cc3)C2=O)s1 (configuration not stated)	104.3*	0.5	2.1	-9.0	-41.7	5.0
Cc1ccc(NN2C(=O)C=C(c3ccccc3)C2=O)cc1	84.8*	38.0	-21.6	x	33.7	-0.7
CCc1nnc(NC(=O)CCC(=O)N2CCN(Cc3ccc(F)cc3)CC2)s1	3.7	11.4	-7.9	-7.0	-2.1	-7.0
CCCc1cc(=O)oc2c(CNc3ccc(OCC)cc3)c(O)ccc12	36.2	52.8*	-2.8	4.4	13.4	-10.7
COc1ccc(CNc2ncnc3c2[nH]c2cc(OC)c(OC)cc23)cc1	-25.2	-9.5	2.7	-8.9	14.2	0.2
COc1ccc(CCNc2ncnc3sc(C)cc23)cc1OC	12.5	4.7	-3.2	42.5	7.0	88.6*
CC(C)CCCC(C)NC(=O)c1cc(S(=O)(=O)N2CCCCC2)ccc1N1CCOCC1 (configuration not stated)	13.2	-29.9	12.2	1.3	3.5	25.0
O=C(Nc1cccc2ncccc12)c1ccc([N+](=O)[O-])o1	51.4*	26.5	5.5	45.6	22.6	20.3
CCc1cccc2c(N=O)c(O)[nH]c12	-6.3	12.5	0.7	10.4	4.3	9.2
COc1ccc(CNc2ncnc3c2[nH]c2ccccc23)cc1	32.1	5.4	-4.7	x	18.8	89.2*
CCC(C)C(NC(=O)CCC(=O)OCC(=O)[C@@]1(O)CCC2[C@@H]3CCC4=CC(=O)C=C[C@]4(C)C3[C@@H](O)C[C@@]21C)C(=O)O (some centres not stated)	10.6	74.0*	26.7	-14.4	30.1	4.6
COc1ccc(Cl)cc1-c1nc(SCC(=O)N(C)C2CCS(=O)(=O)C2)n[nH]1 (configuration not stated)	11.9	17.8	-3.2	2.4	-2.9	4.9
CC(=O)Oc1ccc(-c2nc3ccccc3c(=O)o2)cc1	77.3*	0.7	12.2	5.6	23.5	4.6
C[C@H](NC(=O)c1[nH]cnc1C(=O)Nc1ccc(CNC(=O)OC(C)(C)C)cc1)C(=O)OCc1ccccc1	97.5*	0.8	20.1	-0.9	3.2	35.0
COc1cc2sc(-c3ccccc3OC)c(-c3ccc(OCCN4CCOCC4)cc3)c2cc1OC	29.8	8.7	7.4	-3.6	6.8	14.6
Cc1ccc(C(=O)N(C)CC(=O)Nc2ccc(Cl)c(C(F)(F)F)c2)cc1S(=O)(=O)N1CCCCC1	27.2	16.3	-32.2	3.9	11.5	31.3
NCC1CCN(c2nc3ccccc3c3c2CCCC3)CC1	102.1*	14.7	-3.0	4.2	-5.0	0.4
Cc1cccc(N(CC(=O)NC2CCCC2)C(=O)CNC(=O)c2ccco2)c1C	9.6	3.3	-7.3	6.6	11.7	11.6
CC(C)c1cc(C(=O)OCC(=O)NC2CC2)c(O)c(C(C)C)c1	17.9	-21.6	5.1	x	14.6	15.2
O=C(CNC(=O)c1cccc(F)c1)N/N=C/c1cc(Br)ccc1OC(=O)/C=C/c1ccco1	31.0	8.1	-1.1	67.2*	-11.2	86.9*
CN(C)CCCNC(=O)C[C@H]1C[C@H](C(=O)N2CCCCC2)[C@@]2(C)c3[nH]c4cc(-c5ccco5)ccc4c3CCN2C1=O	65.3*	-10.7	17.0	-19.2	-5.6	-26.3
CN(C)c1ccc(C=Nc2ccccc2C(N)=O)cc1	63.2*	-3.3	-41.4	5.6	6.3	1.1
CNC(CC(=O)c1ccc([N+](=O)[O-])cc1)C(Cl)(Cl)Cl (configuration not stated)	100.9*	46.9	-8.1	90.0*	92.8*	38.4
CCC(=O)N[C@@H]1CC[C@@H](CCNC(=O)Nc2ccc(F)cc2)O[C@@H]1CO	x	x	x	x	-5.4	x
Oc1ccc(C[C@H]2CN([C@@H](Cc3cccc(O)c3)CN3CCC[C@@H]3CN3C(=S)NC[C@@H]3Cc3ccccc3)C(=S)N2CC2CCCCC2)cc1	105.0*	47.8	-17.7	x	-58.3	63.8
SMILES	Peg3 prom inh	CF NFkB inh	KKLEB cytotox	MITF TRPM1 inh	HIF-2a block	Shn3 3UTR inh
Cc1ccc(NS(=O)(=O)c2cc(NC(=O)c3ccc4c(c3)NC(=O)CS4)ccc2Cl)c(C)c1	52.0*	-15.8	7.2	-2.7	34.3	14.2
Cc1ccc(S(=O)(=O)n2nc(C)cc2C)cc1	10.6	-6.3	13.0	2.3	3.3	-2.2
N#C/C(=C(/O)CCl)c1nc2ccccc2[nH]1	26.9	11.9	-11.8	79.6*	-63.0	9.2
O=C1C(Cl)=C(N2CCCCC2)C(=O)C(Cl)=C1c1cnc(N2CCCCC2)s1	58.2*	2.7	-4.0	101.2*	44.9*	7.8
Cc1onc(-c2ccccc2)c1C(=O)NCC(=O)Nc1cc(Cl)ccc1Cl	7.6	-4.8	8.4	9.1	6.7	-5.8
CN(C)S(=O)(=O)c1ccc(C(=O)Nc2nnc(SCC(=O)N3CCOCC3)s2)cc1	-9.5	-36.1	7.1	x	-17.3	-0.5
CCCCNC1C(CC)C(CCC)C(C#N)(C#N)C1(C#N)C#N (configuration not stated)	26.6	80.7*	-31.1	36.5	16.8	16.0
Oc1ccccc1C1SC(c2ccccc2O)SC(c2ccccc2O)S1 (configuration not stated)	105.3*	91.1*	-87.6*	42.3	32.8	40.6
CN(C)c1ccnc2sc(C(N)=O)c(N)c12	-6.6	91.0*	-36.0	-10.4	16.7	9.8
CC1CC(C)(C)N(C(=O)CN2C(=O)CCC2=O)c2ccccc21 (configuration not stated)	11.1	-4.0	-7.5	-0.3	3.4	3.3
N#Cc1ccc(Oc2cnccn2)cc1	6.6	-3.0	5.7	-0.8	7.3	-0.5
COc1cccc(/C=C2\SC(=S)N(CCC(=O)NCCc3ccc(O)cc3)C2=O)c1	95.4*	13.1	-8.8	-2.0	28.9	-4.7
O=C(c1ccc(NS(=O)(=O)c2ccccc2)cc1)N1CCOCC1	-3.4	-7.2	0.8	4.7	13.4	-0.5
CC(C)CC(=O)Nc1c2c(nn1-c1ccc(F)cc1)CS(=O)(=O)C2	7.3	17.9	-15.6	9.7	11.0	-38.5
CCC(C)Sc1cccc(-c2nc3ccc(C)cn3c2NCc2ccccc2)c1 (configuration not stated)	83.2*	9.9	3.1	-12.3	-84.2	76.0
COc1ccccc1OCc1cc(C(=O)NCc2ccc(N3CCCC3=O)cc2)no1	-52.2	12.6	-6.8	-18.9	-92.3	-6.3
O=C1C=CC(=O)c2c(O)c(CO)c(CO)c(O)c21	-8.3	7.6	19.7	102.8*	-6.1	-4.4
CC(=O)Nc1ccc(-c2ccnc3c2CC(C)(C(=O)Nc2cccc(C(C)=O)c2)O3)cc1 (configuration not stated)	0.7	-31.5	-1.7	x	10.3	22.8
